# Laboratory results: ChEMBL document CHEMBL3988442, “University of Dundee, Small-Polar-MMV Screening Library” (2021)
# Where “and” joins values, the source holds several entries; their conditions need not be identical. Identical values can stand only once. For some assays here: Measured potencies and affinities stand elsewhere.
# Legend:
# [1] = molecular target: T1, Methionyl-tRNA synthetase, putative (Leishmania donovani (strain BPK282A1)) (UniProt E9BF75); assay: Leishmania donovani Methionine tRNA synthetase (LdMetRS):v7. Dose response assay; assay type: functional; set-up: conc 80 nM, time 150 minutes
# T1 sequence (whole entry): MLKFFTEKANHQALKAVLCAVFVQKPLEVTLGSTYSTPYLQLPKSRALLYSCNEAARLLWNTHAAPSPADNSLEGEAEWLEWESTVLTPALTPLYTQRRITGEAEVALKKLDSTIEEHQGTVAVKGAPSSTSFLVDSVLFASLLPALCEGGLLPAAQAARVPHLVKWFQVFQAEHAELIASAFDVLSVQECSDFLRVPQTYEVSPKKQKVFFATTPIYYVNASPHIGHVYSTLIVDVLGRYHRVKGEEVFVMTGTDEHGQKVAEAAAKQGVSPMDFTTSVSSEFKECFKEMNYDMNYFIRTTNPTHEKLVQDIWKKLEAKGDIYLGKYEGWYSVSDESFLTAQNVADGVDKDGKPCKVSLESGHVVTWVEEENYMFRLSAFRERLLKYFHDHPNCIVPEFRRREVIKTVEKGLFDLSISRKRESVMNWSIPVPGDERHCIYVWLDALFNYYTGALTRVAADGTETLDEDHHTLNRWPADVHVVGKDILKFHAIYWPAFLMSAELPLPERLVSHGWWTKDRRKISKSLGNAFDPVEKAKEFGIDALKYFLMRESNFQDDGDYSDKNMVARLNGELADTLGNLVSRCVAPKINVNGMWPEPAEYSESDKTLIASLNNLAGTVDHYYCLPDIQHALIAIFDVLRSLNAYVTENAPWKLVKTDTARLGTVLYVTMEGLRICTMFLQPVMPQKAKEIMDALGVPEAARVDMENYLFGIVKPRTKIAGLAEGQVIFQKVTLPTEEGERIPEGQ
# [2] = molecular target: Protein translocase subunit SecA (Escherichia coli (strain K12)) (UniProt P10408); assay: Assay to Identify E. coli SecA ATPase Inhibitors; assay type: functional; set-up: scale not given: direction of the effect not stated beside the values; conditions: 30 µM
# Chain of Protein translocase subunit SecA (Escherichia coli (strain K12)) (P10408 whole entry): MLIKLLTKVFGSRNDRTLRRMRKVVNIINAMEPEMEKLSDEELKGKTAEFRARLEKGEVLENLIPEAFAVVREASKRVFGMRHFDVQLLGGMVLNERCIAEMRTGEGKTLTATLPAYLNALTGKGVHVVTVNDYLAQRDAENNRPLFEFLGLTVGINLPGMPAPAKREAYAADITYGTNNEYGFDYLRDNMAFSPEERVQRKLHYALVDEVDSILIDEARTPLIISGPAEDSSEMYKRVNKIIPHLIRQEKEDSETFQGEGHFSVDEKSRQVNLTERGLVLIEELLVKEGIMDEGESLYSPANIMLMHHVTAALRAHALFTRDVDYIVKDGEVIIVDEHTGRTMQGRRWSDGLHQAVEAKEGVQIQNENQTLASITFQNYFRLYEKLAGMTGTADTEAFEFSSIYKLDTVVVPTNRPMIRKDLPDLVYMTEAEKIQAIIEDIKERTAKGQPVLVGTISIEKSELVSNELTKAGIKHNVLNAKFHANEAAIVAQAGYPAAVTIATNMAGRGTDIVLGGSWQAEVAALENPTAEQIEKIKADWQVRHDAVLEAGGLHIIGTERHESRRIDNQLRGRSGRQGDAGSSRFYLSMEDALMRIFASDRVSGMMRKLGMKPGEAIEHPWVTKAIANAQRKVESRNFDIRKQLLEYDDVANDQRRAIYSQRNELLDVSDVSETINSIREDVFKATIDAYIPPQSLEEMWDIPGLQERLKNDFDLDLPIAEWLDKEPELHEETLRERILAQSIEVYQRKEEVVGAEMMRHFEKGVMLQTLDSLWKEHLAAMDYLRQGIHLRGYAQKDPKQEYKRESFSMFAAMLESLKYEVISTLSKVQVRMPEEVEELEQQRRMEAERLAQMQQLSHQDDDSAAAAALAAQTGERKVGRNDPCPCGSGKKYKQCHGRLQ
# [3] = molecular target: T2, Ubiquitin-activating enzyme e1, putative (Leishmania donovani (strain BPK282A1)) (UniProt E9BSI1); assay: Leishmania donovani Ubiquitin Activating Enzyme (LdE1); assay type: functional; set-up: scale not given: direction of the effect not stated beside the values; conditions: 30 µM
# T2 sequence (whole entry): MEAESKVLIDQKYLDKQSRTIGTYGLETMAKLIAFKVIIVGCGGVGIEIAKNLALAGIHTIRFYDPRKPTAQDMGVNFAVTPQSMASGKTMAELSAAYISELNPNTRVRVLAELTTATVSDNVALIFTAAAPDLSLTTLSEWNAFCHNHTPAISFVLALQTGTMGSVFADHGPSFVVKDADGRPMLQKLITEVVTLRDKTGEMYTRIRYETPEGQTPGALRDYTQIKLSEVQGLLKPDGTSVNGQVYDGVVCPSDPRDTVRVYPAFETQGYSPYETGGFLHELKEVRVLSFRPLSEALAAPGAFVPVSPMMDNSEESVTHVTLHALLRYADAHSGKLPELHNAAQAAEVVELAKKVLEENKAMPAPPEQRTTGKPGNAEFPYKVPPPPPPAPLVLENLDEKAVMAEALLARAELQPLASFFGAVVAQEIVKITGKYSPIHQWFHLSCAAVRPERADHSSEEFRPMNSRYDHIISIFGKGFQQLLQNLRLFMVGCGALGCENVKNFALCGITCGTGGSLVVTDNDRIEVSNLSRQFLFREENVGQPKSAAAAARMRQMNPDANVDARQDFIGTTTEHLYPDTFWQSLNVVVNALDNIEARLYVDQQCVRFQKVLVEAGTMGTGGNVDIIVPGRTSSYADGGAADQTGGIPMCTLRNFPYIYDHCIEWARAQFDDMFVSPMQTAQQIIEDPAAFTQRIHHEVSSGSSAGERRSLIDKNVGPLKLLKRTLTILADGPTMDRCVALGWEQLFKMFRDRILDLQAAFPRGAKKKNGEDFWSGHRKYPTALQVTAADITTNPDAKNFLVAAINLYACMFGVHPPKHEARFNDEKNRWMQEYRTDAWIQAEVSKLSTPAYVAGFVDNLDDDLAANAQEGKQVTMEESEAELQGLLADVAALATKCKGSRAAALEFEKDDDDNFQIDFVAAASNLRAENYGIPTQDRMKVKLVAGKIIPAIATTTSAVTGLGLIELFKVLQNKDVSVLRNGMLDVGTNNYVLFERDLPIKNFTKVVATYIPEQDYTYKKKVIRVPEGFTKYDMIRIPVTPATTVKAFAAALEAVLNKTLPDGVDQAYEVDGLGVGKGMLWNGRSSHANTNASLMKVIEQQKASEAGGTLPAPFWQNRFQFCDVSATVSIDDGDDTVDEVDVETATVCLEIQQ
# [4] = molecular target: AMP-activated protein kinase, AMPK (Homo sapiens) (UniProt P54646+O43741+P54619+Q9UGJ0+Q9Y478+Q13131+Q9UGI9); assay: AMP-dependent Kinase enzyme assay. An in vitro enzyme assay that detects ADP turnover that is directly proportional to AMPK activity. This uses naive AMPK that is activated during the assay with MK-8722; assay type: functional; set-up: scale not given: direction of the effect not stated beside the values; conditions: 30 µM
# [5] = molecular target: Sialic acid-binding Ig-like lectin 9 (Homo sapiens) (UniProt Q9Y336); assay: Hs-Siglec9 ALPHAscreen SOP 20170721; set-up: scale not given: direction of the effect not stated beside the values; conditions: 10 µM
# Chain of Sialic acid-binding Ig-like lectin 9 (Homo sapiens) (Q9Y336 whole entry): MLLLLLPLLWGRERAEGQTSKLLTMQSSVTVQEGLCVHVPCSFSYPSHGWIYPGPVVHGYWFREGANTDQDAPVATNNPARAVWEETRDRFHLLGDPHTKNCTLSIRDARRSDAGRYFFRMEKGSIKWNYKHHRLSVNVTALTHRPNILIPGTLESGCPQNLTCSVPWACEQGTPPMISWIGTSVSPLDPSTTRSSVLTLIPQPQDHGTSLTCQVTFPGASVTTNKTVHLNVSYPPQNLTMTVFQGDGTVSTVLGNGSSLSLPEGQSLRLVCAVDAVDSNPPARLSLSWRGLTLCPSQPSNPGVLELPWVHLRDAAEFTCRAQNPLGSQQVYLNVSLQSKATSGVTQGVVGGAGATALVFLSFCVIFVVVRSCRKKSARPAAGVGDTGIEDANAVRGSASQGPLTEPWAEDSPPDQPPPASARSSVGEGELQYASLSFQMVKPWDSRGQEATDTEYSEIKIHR
# Trypanosoma cruzi = assay: Trypanosoma cruzi phosphomannomutase and mannose-1-phosphate guanylyltransferase assay; assay type: functional; set-up: scale not given: direction of the effect not stated beside the values; conditions: 10 µM
# [6] = molecular target: T3, Arginase-2, mitochondrial (Homo sapiens) (UniProt P78540); assay: in vitro enzyme assay to detect the production of urea directly proportional to the activity of Arginase II; assay type: functional; set-up: scale not given: in the data most compounds retested in dose-response had high values; conditions: 33.3 µM
# T3 sequence (whole entry): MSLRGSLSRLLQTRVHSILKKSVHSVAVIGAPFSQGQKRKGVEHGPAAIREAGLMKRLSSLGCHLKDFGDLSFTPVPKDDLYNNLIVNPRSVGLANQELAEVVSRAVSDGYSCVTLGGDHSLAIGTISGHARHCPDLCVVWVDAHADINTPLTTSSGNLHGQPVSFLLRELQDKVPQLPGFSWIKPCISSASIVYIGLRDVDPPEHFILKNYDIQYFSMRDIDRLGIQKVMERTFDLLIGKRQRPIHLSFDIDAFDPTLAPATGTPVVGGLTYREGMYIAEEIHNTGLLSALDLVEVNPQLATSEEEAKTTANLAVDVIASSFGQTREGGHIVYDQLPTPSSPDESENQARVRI
# [7] = molecular target: T4, Proteasome subunit beta (Trypanosoma cruzi) (UniProt O96673); assay: Trypanosoma cruzi proteasome chymotrypsin-like activity (TcProtChymo) assay.; assay type: functional; set-up: scale not given: in the data most compounds retested in dose-response had high values; conditions: 9.37 µM
# T4 sequence (whole entry): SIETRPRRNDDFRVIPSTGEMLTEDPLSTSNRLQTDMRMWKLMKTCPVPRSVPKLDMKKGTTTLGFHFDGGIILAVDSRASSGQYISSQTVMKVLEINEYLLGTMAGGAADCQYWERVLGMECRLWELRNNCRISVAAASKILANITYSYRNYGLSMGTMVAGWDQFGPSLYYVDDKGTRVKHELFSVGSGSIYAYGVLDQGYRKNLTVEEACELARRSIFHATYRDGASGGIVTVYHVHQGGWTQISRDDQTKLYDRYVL
# N/A = assay: Trypanosoma cruzi proteasome luciferase counter-screen; assay type: functional; set-up: scale not given: direction of the effect not stated beside the values; conditions: 9.37 µM
# Homo sapiens = species: Homo sapiens; assay: To identify inhibition of the IFN signalling (Jak-Stat) pathway via expression of an eGFP reporter gene under the control of an IFN-stimulated response element (ISRE) containing MxA promoter.; assay type: functional; set-up: scale not given: direction of the effect not stated beside the values; conditions: 30 µM
# [8] = molecular target: T5, Tyrosyl-tRNA synthetase, putative (Trypanosoma cruzi (strain CL Brener)) (UniProt Q4DSP6); assay: Trypanosoma cruzi tyrosyl tRNA synthetase (TcYRS) _High Tyrosine SOP; assay type: functional; set-up: scale not given: in the data most compounds retested in dose-response had high values; conditions: 30 µM
# T5 sequence (whole entry): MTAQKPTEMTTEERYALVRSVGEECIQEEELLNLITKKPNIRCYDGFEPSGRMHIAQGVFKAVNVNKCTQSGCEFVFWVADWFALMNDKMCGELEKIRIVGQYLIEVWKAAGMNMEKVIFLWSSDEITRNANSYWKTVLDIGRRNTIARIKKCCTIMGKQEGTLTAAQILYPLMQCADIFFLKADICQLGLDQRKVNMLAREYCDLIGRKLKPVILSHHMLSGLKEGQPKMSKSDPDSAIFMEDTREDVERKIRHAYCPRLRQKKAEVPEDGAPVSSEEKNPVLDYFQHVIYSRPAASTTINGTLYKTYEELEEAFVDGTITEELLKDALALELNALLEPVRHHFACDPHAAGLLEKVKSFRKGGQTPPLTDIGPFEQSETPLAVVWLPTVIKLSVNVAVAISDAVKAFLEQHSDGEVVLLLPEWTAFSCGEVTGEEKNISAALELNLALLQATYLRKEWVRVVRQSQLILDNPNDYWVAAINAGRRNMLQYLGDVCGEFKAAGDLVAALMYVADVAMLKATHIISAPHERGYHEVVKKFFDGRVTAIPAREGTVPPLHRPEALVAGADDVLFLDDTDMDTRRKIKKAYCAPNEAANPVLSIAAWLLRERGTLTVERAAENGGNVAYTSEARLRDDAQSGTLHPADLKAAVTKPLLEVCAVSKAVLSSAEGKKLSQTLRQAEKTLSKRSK
# [9] = molecular target: T5, Tyrosyl-tRNA synthetase, putative (Trypanosoma cruzi (strain CL Brener)); assay: Trypanosoma cruzi tyrosyl tRNA synthetase (TcYRS) SOP; assay type: functional; set-up: scale not given: direction of the effect not stated beside the values; conditions: 30 µM
# [10] = molecular target: Chromo domain-containing protein 1 (Saccharomyces cerevisiae (strain ATCC 204508 / S288c) (Baker's yeast)) (UniProt P32657); assay: ScCHD-1 Enzyme Inhibition Assay; assay type: functional; set-up: scale not given: in the data most compounds retested in dose-response had high values; conditions: 30 µM
# Chain of Chromo domain-containing protein 1 (Saccharomyces cerevisiae (strain ATCC 204508 / S288c) (Baker's yeast)) (P32657 whole entry, the tested form may be a part): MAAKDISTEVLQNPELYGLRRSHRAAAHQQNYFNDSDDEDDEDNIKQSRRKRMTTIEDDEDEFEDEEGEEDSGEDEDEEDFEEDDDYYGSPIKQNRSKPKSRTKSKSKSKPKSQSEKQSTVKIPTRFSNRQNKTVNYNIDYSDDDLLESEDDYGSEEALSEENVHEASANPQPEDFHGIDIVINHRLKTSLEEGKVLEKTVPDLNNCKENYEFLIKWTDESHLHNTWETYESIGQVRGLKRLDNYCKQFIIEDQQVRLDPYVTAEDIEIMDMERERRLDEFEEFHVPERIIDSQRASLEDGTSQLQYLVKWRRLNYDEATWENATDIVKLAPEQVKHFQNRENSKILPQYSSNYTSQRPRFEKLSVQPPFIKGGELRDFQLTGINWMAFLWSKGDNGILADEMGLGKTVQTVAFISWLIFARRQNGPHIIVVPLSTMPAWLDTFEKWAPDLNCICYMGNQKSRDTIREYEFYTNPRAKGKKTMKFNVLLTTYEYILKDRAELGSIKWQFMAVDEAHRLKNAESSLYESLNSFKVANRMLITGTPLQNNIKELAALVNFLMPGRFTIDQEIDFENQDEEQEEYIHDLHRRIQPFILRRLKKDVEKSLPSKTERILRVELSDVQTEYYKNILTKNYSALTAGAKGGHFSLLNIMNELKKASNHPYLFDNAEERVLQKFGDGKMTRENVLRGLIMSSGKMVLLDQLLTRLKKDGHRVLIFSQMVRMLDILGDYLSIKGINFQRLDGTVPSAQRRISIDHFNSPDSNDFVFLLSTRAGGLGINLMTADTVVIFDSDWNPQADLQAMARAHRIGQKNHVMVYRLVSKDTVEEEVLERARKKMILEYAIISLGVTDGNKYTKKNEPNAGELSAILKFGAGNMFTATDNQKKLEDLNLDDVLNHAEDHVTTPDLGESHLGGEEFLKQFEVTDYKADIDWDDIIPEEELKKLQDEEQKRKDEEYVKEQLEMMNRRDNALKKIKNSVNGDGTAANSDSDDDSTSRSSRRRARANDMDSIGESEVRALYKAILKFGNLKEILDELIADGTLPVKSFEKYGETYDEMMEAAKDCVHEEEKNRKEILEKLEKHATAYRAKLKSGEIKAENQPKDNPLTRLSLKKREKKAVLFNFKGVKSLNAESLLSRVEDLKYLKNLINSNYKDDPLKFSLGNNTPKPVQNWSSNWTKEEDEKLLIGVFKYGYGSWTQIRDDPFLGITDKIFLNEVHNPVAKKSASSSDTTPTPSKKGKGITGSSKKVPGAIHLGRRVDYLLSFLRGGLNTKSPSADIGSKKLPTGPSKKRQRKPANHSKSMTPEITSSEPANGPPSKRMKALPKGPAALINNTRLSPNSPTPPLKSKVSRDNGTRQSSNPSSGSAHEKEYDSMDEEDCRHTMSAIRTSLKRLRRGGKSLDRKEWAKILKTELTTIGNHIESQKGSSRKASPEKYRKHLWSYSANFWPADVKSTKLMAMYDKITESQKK
smiles,measurement,setting,value
Cc1cc(C)n(CCCn2cncc2-c2ccc3c(c2)CC(C)N3C)n1 (configuration not stated),PXC50,"[1]; BOTTOM 4.401789899, HILLSLOPE 1.374668367, MAX_EFFECT 53.02013423, TOP 100.0",4.02
same,PXC50,"[1]; BOTTOM 5.049738187, HILLSLOPE 0.795238386, MAX_EFFECT 63.88888889, TOP 100.0",4.3
same,PXC50,"[1]; BOTTOM 6.889933183, HILLSLOPE 1.019311149, MAX_EFFECT 71.9237435, TOP 100.0",4.34
same,PXC50,[1]; MAX_EFFECT 6.666666667,< 4
same,PXC50,[1]; MAX_EFFECT 21.73913043,< 4
CC(C)Cc1ncc(CNc2cnccc2CO)s1,PXC50,[1]; MAX_EFFECT 2.711323764,< 4
same,PXC50,[1]; MAX_EFFECT 4.081632653,< 4
same,PXC50,[1]; MAX_EFFECT 4.798464491,< 4
same,PXC50,[1]; MAX_EFFECT 7.246376812,< 4
same,PXC50,[1]; MAX_EFFECT 9.632224168,< 4
CC(C)c1nc2c(n1C)CCN(Cc1nc(-c3cccnc3)no1)C2,PXC50,"[1]; BOTTOM 2.671185226, HILLSLOPE 0.615272847, MAX_EFFECT 58.33333333, TOP 100.0",4.04
same,PXC50,[1]; MAX_EFFECT 45.45454545,< 4
same,PXC50,[1]; MAX_EFFECT 45.58058925,< 4
same,PXC50,[1]; MAX_EFFECT 47.65100671,< 4
same,PXC50,[1]; MAX_EFFECT 48.17658349,< 4
CN1CCc2nc(C3CCN(C(=O)CCC4CCCC4)CC3)ncc2C1,PXC50,"[1]; BOTTOM 0.534632588, HILLSLOPE 1.255840154, MAX_EFFECT 60.86956522, TOP 100.0",4.14
same,PXC50,"[1]; BOTTOM 3.083112022, HILLSLOPE 1.565152708, MAX_EFFECT 54.7024952, TOP 100.0",4.03
same,PXC50,"[1]; BOTTOM -8.837281555, HILLSLOPE 1.047429208, MAX_EFFECT 57.34767025, TOP 100.0",4.14
same,PXC50,"[1]; BOTTOM -19.84781307, HILLSLOPE 1.359990695, MAX_EFFECT 58.41584158, TOP 100.0",4.22
same,PXC50,[1]; MAX_EFFECT 38.75598086,< 4
same,Percent Effect,[2],-2.07%
same,Percent Effect,[3],26.7%
same,Percent Effect,[4],7.92%
same,Percent Effect,[5],-1.28%
same,Percent Effect,Trypanosoma cruzi,5.51%
same,Percent Effect,[6],-2.1%
same,Percent Effect,[7],27.3% and 36.4% and 44%
same,Percent Effect,N/A,6.68% and 6.76%
same,Percent Effect,Homo sapiens,23.7%
same,Percent Effect,[8],44.7%
same,Percent Effect,[9],34.6%
same,Percent Effect,[10],-8.54%
